# Test results: PubChem BioAssay AID1347416 (National Center for Advancing Translational Sciences (NCATS), 2020)
# Hit rate of the full screen: of about 4,100 compounds, about 1,600 (39%) were called active. Roughly 25% stayed inconclusive and do not appear here. The call rests on the fitted dose curve; in most records, active means well fitted inhibition curve with a large enough effect; inconclusive means small, poorly fitted or top-dose-only effect; inactive means no such curve, though single readings can be large or run the other way. Some of the results follow. Entries that show only a call come without a potency.
# Assay: qHTS Validation assay for Inhibitors of Plasmodium falciparum Dd2 growth in vitro; further: nearly all actives have a fitted effect of over 70% in size
# Conditions: P. falciparum Dd2 in RBCs, SYBR Green growth, 72 h; series mostly up to 28.7 µM
# Summary of the method: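 P. falciparum Dd2-infected red blood cells (2.5% hematocrit, 0.3% parasitemia) grown 72 h at 37 °C under 5% O2 with compounds in a titration, 29 uM to 0.5 nM final. Growth read as SYBR Green-1 fluorescence after ~16 h lysis; artesunate 300 nM as positive control.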
# Potency means the concentration at half of the fitted maximal effect.
row,Structure (SMILES),Potency
1,CCOc1ccc(CC(=O)N2CCC[C@H]2c2nc(-c3ccc(C)cc3)no2)cc1,inactive
2,COc1ccc2cc1Nc1ccc(cc1)C[C@H](NCc1ccc(C)o1)C(=O)N(C)[C@@H](C(=O)NCc1ccccc1)C2,5.31 µM (active)
3,COC1CCOC2(CCN(C(=O)CCn3nc(C)cc3C)CC2)C1 (stereo not given),inactive
4,COC(=O)[C@H]1[C@H]2C[C@@H]3c4[nH]c5cc(OC)ccc5c4CCN3C[C@H]2C[C@@H](OC(=O)/C=C/c2cc(OC)c(OC)c(OC)c2)[C@@H]1OC,5.31 µM (active)
5,O=C(Nc1ccc2c(N3CCCC3)ncnc2c1)c1cccc(F)c1,4.73 µM (active)
6,CN1CCCCC(CC(=O)NCCc2ccccc2)C1=O (stereo not given),inactive
7,Cn1cnc(C(=O)NCC(=O)N2CCCCCNC(=O)CC2c2ccccc2)c1 (stereo not given),inactive
8,NS(=O)(=O)c1ccc(CCNC(=O)c2ccc3nc(CCc4ccccc4)oc3c2)cc1,inactive
9,COc1ccc2cc3cc(C(=O)NCCC(C)C)oc3nc2c1,inactive
10,Cc1ccc(C)c(NC(=O)CN(C)C(=O)c2cc3ccccc3o2)c1,13.3 µM (active)
11,COc1ccc(S(=O)(=O)N2CCC3(CC2)OCCN3S(=O)(=O)c2c(C)cc(C)cc2C)cc1,2.66 µM (active)
12,CCOc1cccc(C2c3[nH]c4ccccc4c3CCN2C(=O)CSCc2ccc(F)cc2)c1 (stereo not given),15 µM (active)
13,CCC(C)NC(=O)CSc1nc2cc3c(cc2c(=O)n1CCCC(=O)NCc1ccc2c(c1)OCO2)OCO3 (stereo not given),inactive
14,CCn1ncc(Cl)c1C(=O)Nc1ccncc1,inactive
15,Cc1ccc(C)c(N=Nc2nc3ccccc3n2C)c1,0.299 µM (active)
16,COc1ccccc1NCc1cc(=O)oc2c(C)c(O)ccc12,5.96 µM (active)
17,COc1ccc2[nH]c(C[C@@H]3C[C@@H](C(C)C)[C@H](CNCc4ccccc4O)C=C3C)nc2n1,0.243 µM (active)
18,O=[N+]([O-])c1ccc(S(=O)(=O)N2CCn3cccc3C2c2ccc(Br)cc2)cc1 (stereo not given),5.96 µM (active)
19,COc1ccc(C2=[N+](C)CCn3cccc32)c(OC)c1,10.6 µM (active)
20,Cc1ccsc1C(=O)NCc1nnc2ccc(-c3ccc(Cl)cc3)nn12,inactive
21,O=C([C@@H]1C[C@H](Oc2cccnc2)CN1C(=O)NCCc1ccccc1)N1CCOCC1,inactive
22,Cc1cc2nc(/C=C/c3nc4cc(C)c(C)cc4[nH]3)[nH]c2cc1C,inactive

row,Structure (SMILES),Potency
1,CCOCCCn1c(SCC(=O)NCCCOC)nc2c(sc3ccccc32)c1=O,inactive
2,CN1CCc2c(sc3c2C(=O)NC(c2ccc(C(C)(C)C)cc2)N3)C1 (stereo not given),inactive
3,CCn1ncc(Br)c1C(=O)Nc1sc2c(c1C(N)=O)CCC2,inactive
4,CCOC(=O)c1c(C)n(-c2ccc(F)cc2)c2ccc(O)cc12,6.68 µM (active)
5,CCc1nc2c(c(-c3ccc(O)cc3)n1)CCN(Cc1ccccc1C(F)(F)F)CC2,2.99 µM (active)
6,COCCN1CC2(CCCN(Cc3cc(C(C)(C)C)n[nH]3)C2)CCC1=O (stereo not given),inactive
7,CCOc1cc(C2NC(=O)c3c(sc4c3CCN(C)C4)N2)ccc1OC(=O)c1ccccc1Cl (stereo not given),inactive
8,CCOC(=O)c1c(-c2ccccc2)oc2ccc(O)c(CN3CCCC3)c12,0.596 µM (active)
9,O=C(NCC1CC1)c1cccc(OC2CN(Cc3cc(F)c(F)c(F)c3)C2)c1,inactive
10,COC(=O)[C@H](Cc1ccc(OC)cc1)NC(=O)[C@H]1CN(C(=O)c2ccc(N(C)C)cc2)CCN1C(=O)c1cccs1,0.188 µM (active)
11,CCN(C(=O)CSc1nc(-c2ccc(C(C)C)cc2)no1)c1cccc(C)c1,1.06 µM (active)
12,Cc1ccc(C(=O)Nc2sc3c(c2C(=O)O)CCCCC3)o1,inactive
13,COc1ccccc1C(=O)NC1CCCN(c2cc(-c3ccc(F)cc3)[nH]n2)C1 (stereo not given),inactive
14,O=C(CC[C@@H]1CNC(=O)[C@@H]2C[C@H](NC(=O)Nc3cccc(Cl)c3)CN12)NCc1cccnc1,inactive
15,COc1ccc(-n2nc(C(=O)NCC(=O)N3CCN(c4ccccc4OC)CC3)c3ccccc3c2=O)c(OC)c1,2.11 µM (active)
16,CCCCc1ccc(NC(=O)CSC2=C(C#N)C(c3ccco3)C3=C(CCCC3=O)N2)cc1 (stereo not given),inactive
17,Cc1cc(N2CCN(C3CCCC3)CC2)n2c(nc3ccccc32)c1C#N,1.06 µM (active)
18,O=C(NC(c1ccc(Cl)cc1)c1cc(Cl)c2cccnc2c1O)c1cccnc1 (stereo not given),5.96 µM (active)
19,OCc1ccc(CN2CCCC(CCc3c(F)cccc3F)C2)o1 (stereo not given),4.22 µM (active)
20,CCCCCn1c(=O)[nH]c2cc(C(=O)NCc3ccc(OC)cc3)ccc2c1=O,inactive
21,CC(C)c1ccccc1NC(=O)Cn1cccc1-c1nc(-c2ccc(F)cc2)no1,2.99 µM (active)
22,OC(CNC1CCCc2ccccc21)COc1c(Cl)cccc1Cl (stereo not given),1.68 µM (active)

row,Structure (SMILES),Potency
1,COc1cc(NC(=O)Cn2c(=O)n(CC3CCCO3)c(=O)c3ccccc32)cc(OC)c1 (stereo not given),inactive
2,O=C(Nc1ccccc1N1CCCC1)c1cc2ccccc2o1,inactive
3,COc1cccc(CNC(=O)[C@@H]2C[C@@H](O)CN2C2CCN(C(=O)c3ccc(OC)c(F)c3)CC2)c1,inactive
4,COc1cc2ccccc2cc1C(=O)N1CC(C)CC(C)C1 (stereo not given),2.37 µM (active)
5,O=C(NCc1ccccc1F)C1CCN(C(=O)c2ncn3c2COC(c2ccc(F)cc2)C3)CC1 (stereo not given),inactive
6,Cc1ccsc1C(=O)Nc1cccc(-c2nnc3n2CCCC3)c1,inactive
7,CCOC(=O)C1CCN(c2cc(=O)n(-c3ccccc3Cl)c(=O)[nH]2)CC1,8.41 µM (active)
8,COCCOCC1(CNC(=O)c2cnccn2)C[C@@H](O)[C@@H](O)C1 (stereo not given in full),inactive
9,COc1ccc(C2c3[nH]c4ccccc4c3C[C@H]3C(=O)N(C4CCN(Cc5ccccc5)CC4)CC(=O)N23)cc1OC (stereo not given in full),2.99 µM (active)
10,O=C(NCCC1=CCCCC1)C1CCN(C(=O)c2ncn3c2COC(c2ccccc2)C3)CC1 (stereo not given),inactive
11,Cc1noc(CN(C)C(=O)C2C3C(=O)N(Cc4ccc(C)c(C)c4)C[C@@]34C=C[C@@H]2O4)n1 (stereo not given in full),inactive
12,CC(=O)N(C)C1=C(N2CCOCC2)C(=O)c2ccccc2C1=O,0.842 µM (active)
13,CN1C(=O)c2cncnc2OCC1CNC(=O)Cc1cccs1 (stereo not given),inactive
14,COc1ccc2c(c1)CCN=C2C[C@H]1CN(C(=O)NC(C)C)CC[C@H]1CC(=O)O,inactive
15,S=c1[nH]cc(-c2ccc(Cl)cc2)n1-c1ccccc1,inactive
16,CC(=O)N1CCc2cc(Br)cc(S(=O)(=O)N3CCCCC3)c21,5.96 µM (active)
17,CC(=O)N1CCC(C2CCN(Cc3cc(Cl)ccc3F)C2)CC1 (stereo not given),inactive
18,O=C(C1CCCC1)N1CCN(c2nnc3c(Cl)cccn23)CC1,inactive
19,CCOC(=O)c1cc(C)n(Cc2ccc(OCC)c(OC)c2)c1C,10.6 µM (active)
20,Cc1ccccc1OCCSc1nc2ccc(NC(=O)c3cccs3)cc2s1,5.31 µM (active)
21,CC(=O)Nc1ccc(CN2CCC3(CC2)CNc2ccccc2[S+](=O)([O-])N3)cc1,inactive
22,O=C(c1ccccc1F)N1CCC(Oc2ncccc2C(=O)N2CCCCC2)C1 (stereo not given),inactive

row,Structure (SMILES),Potency
1,CN1C(=O)C2(c3ccccc31)N(C)CC(c1ccccc1)C21SC(=S)N(Cc2ccco2)C1=O (stereo not given),13.3 µM (active)
2,COCCN(CCOC)c1nc(N)c2c(N)nc3c(c2c1C#N)CC(=O)N3Cc1ccc(Cl)cc1,5.96 µM (active)
3,CN1CCC2(C1)CN(Cc1ccccc1)c1ccc(C(=O)Nc3ccc(F)cc3)cc12 (stereo not given),19.3 µM (active)
4,CC1CCCN(Cc2c(O)ccc3c4c(c(=O)oc23)CCCC4)C1 (stereo not given),6.68 µM (active)
5,c1ccc(Nc2cc3c(cn2)CN(Cc2ccsc2)CCN3)cc1,13.7 µM (active)
6,CCCCCNC(=O)C1CCC(Cn2c(=O)c3sccc3n(CC(=O)N3CCCC3)c2=O)CC1 (stereo not given),inactive
7,CC(C)CN1C(=O)CO[C@H](c2ccc(NC(=O)C3CCCC3)cc2)[C@H]1CO,inactive
8,CC(C)(C)CC(C)(C)c1ccc(O)c(CN2CCN(CCC#N)CC2)c1,0.842 µM (active)
9,CCOc1ccc(CNC(=O)CN2N=C(c3ccccc3)CCC2=O)cc1OC,inactive
10,Cc1ccccc1NC(=O)c1c(NC(=O)c2ccco2)sc2c1CCC(C(C)(C)C)C2 (stereo not given),13.3 µM (active)
11,CCOC(=O)c1ccc(NC(=O)c2ccco2)cc1,inactive
12,COc1ccc(C)cc1NC(=O)N1c2ccccc2CC1c1nc(C2CC2)no1 (stereo not given),inactive
13,O=C(Nc1ccc2oc(-c3cccc(F)c3)nc2c1)c1ccc2ccccc2c1,inactive
14,CC(C)c1ccc(NC(=O)CSc2nc(=O)n(Cc3ccccn3)c3c2CCC3)cc1,inactive
15,CCc1c(C)c(C#N)c2nc3ccccc3n2c1NCC1CCCO1 (stereo not given),2.99 µM (active)
16,Cc1ccc(-c2nnc(Nc3ccc(O)cc3)c3ccccc23)cc1S(=O)(=O)N1CCN(C)CC1,6.68 µM (active)
17,Cc1cccn2c(=O)c3cc(C(=O)NC(C)c4ccccc4)c(=N)n(CCOCCO)c3nc12 (stereo not given),10.6 µM (active)
18,COCCNc1nc2cc(C(=O)N3CC[C@H](CO)[C@@H](O)C3)ccc2n1C,inactive
19,Cc1ccc(C)c(-n2c(-c3ccc(Br)cc3)csc2=NC(=O)c2ccccc2F)c1,4.73 µM (active)
